This is an account of results in the supplement of paper PMC11172423.

One assay has as its system Madurella mycetomatis MM55. Briefly: growth relative to untreated control; higher = less inhibition, active = 20 or less. The following applies: 25 µM. Here is the method: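 Hyphal fragments of M. mycetomatis MM55 or F. senegalensis CBS197.79 in RPMI 1640/MOPS were exposed to each MMV COVID Box or Global Health Priority Box compound at 100 or 25 µM for 7 days at 37 °C. Viability was read with MTS (490 nm, M. mycetomatis) or resazurin (600 nm, F. senegalensis), background-corrected with a medium-only control and expressed as % growth relative to the untreated growth control. Inhibition of more than 80% was taken as growth inhibition.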
Take `Cn1c(O)nnc1Cn1ccc(C(F)(F)F)c(Oc2cc(Cl)cc(C#N)c2)c1=O`: the growth was 92.7% (inactive).

Take `CCOc1ccccc1NC(=O)Cn1c(=O)n(Cc2ccccc2)c(=O)c2c(C)c(C(=O)N(C)C)sc21`: the growth is 104% (inactive).

`CCCCCCO[C@@H](C)c1cccc(-c2csc(NC(=O)c3cc(Cl)c(/C=C(\C)C(=O)O)c(Cl)c3)n2)c1OC`: the growth is 81% (inactive).

For the compound `N#Cc1ccc(C/C(=N/NC(=O)Nc2ccc(OC(F)(F)F)cc2)c2cccc(C(F)(F)F)c2)cc1`, the growth is 98.2% (inactive).

Turning to `CC(N)CCn1c(Nc2cc(Cl)cc(C(F)(F)F)c2)nc2cnc(NC(C)(C)C)nc21` (stereo not given), the growth was 6.25% (active).

With `CN(C)c1cc(NC(=O)CNC(C)(C)C)c(O)c2c1C[C@H]1C[C@H]3[C@H](N(C)C)C(O)=C(C(N)=O)C(=O)[C@@]3(O)C(O)=C1C2=O`, the growth was 69.1% (inactive).

As to `O[C@@H](CNC[C@H](O)[C@H]1CCc2cc(F)ccc2O1)[C@@H]1CCc2cc(F)ccc2O1`, the growth was 5.79% (active).

As for `CC(C)CC(NCCc1ccccc1O)c1ccccn1` (stereo not given), the growth was 41.8% (inactive).

Turning to `O=C(Nc1ncccc1O)c1ccc(Cn2cccn2)cc1`, the growth is 93.2% (inactive).

In the case of `CCc1nn2c(Nc3ccncc3)cc(C)nc2c1-c1ccccc1`, the growth is 96.8% (inactive).

With `Cc1ccc(-c2cc(C(F)(F)F)nn2-c2ccc(S(N)(=O)=O)cc2)cc1`, the growth was 98% (inactive).

Turning to `OC(Cn1cncn1)(Cn1cncn1)c1ccc(F)cc1F`, the growth was 76% (inactive).

For the compound `CCOc1cc([C@@H](CS(C)(=O)=O)N2C(=O)c3cccc(NC(C)=O)c3C2=O)ccc1OC`, the growth was 98.3% (inactive).

With `Cc1ccc(C)c2sc(N(CCCn3ccnc3)C(=O)c3ccco3)nc12`, the growth was 5.97% (active).

For `COc1cccc2c1C(=O)c1c(O)c3c(c(O)c1C2=O)C[C@@](O)(C(=O)CO)C[C@@H]3O[C@H]1C[C@H](N)[C@H](O)[C@H](C)O1`, the growth was 116% (inactive).

Turning to `Cc1cc2c(cc1Cl)N(C(=O)Nc1cc(F)cc(-c3cncnc3)c1)CC2`, the growth is 106% (inactive).

On to `CCCCC(=O)N(Cc1ccc(-c2ccccc2-c2nn[nH]n2)cc1)[C@H](C(=O)O)C(C)C`, for which the growth is 82.1% (inactive).

As for `C=CC[C@@H]1/C=C(\C)C[C@H](C)C[C@H](OC)[C@H]2O[C@@](O)(C(=O)C(=O)N3CCCC[C@H]3C(=O)O[C@H](/C(C)=C/[C@@H]3CC[C@@H](O)[C@@H](OC)C3)[C@H](C)[C@@H](O)CC1=O)[C@H](C)C[C@@H]2OC`, the growth is 84.5% (inactive).

Consider `Cc1ccc(NC(=O)c2ccc(CN3CCN(C)CC3)cc2)cc1Nc1nccc(-c2cccnc2)n1`, for which the growth was 86% (inactive).

On to `Cc1cnc2nc(NC3COc4ccccc43)nc(NC(C3CC3)C3CC3)c2c1` (stereo not given), for which the growth was 7.72% (active).

Staying with this assay, now noted: 100 µM.
Turning to `Cn1c(O)nnc1Cn1ccc(C(F)(F)F)c(Oc2cc(Cl)cc(C#N)c2)c1=O`, the growth was 90.8% (inactive).

In the case of `CCOc1ccccc1NC(=O)Cn1c(=O)n(Cc2ccccc2)c(=O)c2c(C)c(C(=O)N(C)C)sc21`, the growth is 109% (inactive).

Regarding `CCCCCCO[C@@H](C)c1cccc(-c2csc(NC(=O)c3cc(Cl)c(/C=C(\C)C(=O)O)c(Cl)c3)n2)c1OC`, the growth was 85.9% (inactive).

Take `N#Cc1ccc(C/C(=N/NC(=O)Nc2ccc(OC(F)(F)F)cc2)c2cccc(C(F)(F)F)c2)cc1`: the growth was 91.3% (inactive).

Consider `CC(N)CCn1c(Nc2cc(Cl)cc(C(F)(F)F)c2)nc2cnc(NC(C)(C)C)nc21` (stereo not given), for which the growth was 5.86% (active).

As for `CN(C)c1cc(NC(=O)CNC(C)(C)C)c(O)c2c1C[C@H]1C[C@H]3[C@H](N(C)C)C(O)=C(C(N)=O)C(=O)[C@@]3(O)C(O)=C1C2=O`, the growth is 104% (inactive).

Take `O[C@@H](CNC[C@H](O)[C@H]1CCc2cc(F)ccc2O1)[C@@H]1CCc2cc(F)ccc2O1`: the growth is 3.82% (active).

In the case of `CC(C)CC(NCCc1ccccc1O)c1ccccn1` (stereo not given), the growth was 41.6% (inactive).

On to `O=C(Nc1ncccc1O)c1ccc(Cn2cccn2)cc1`, for which the growth was 123% (inactive).

In the case of `CCc1nn2c(Nc3ccncc3)cc(C)nc2c1-c1ccccc1`, the growth is 75.7% (inactive).

In the case of `Cc1ccc(-c2cc(C(F)(F)F)nn2-c2ccc(S(N)(=O)=O)cc2)cc1`, the growth was 6.13% (active).

On to `OC(Cn1cncn1)(Cn1cncn1)c1ccc(F)cc1F`, for which the growth was 4.95% (active).

In the case of `CCOc1cc([C@@H](CS(C)(=O)=O)N2C(=O)c3cccc(NC(C)=O)c3C2=O)ccc1OC`, the growth was 90.4% (inactive).

`Cc1ccc(C)c2sc(N(CCCn3ccnc3)C(=O)c3ccco3)nc12`: the growth is 7.8% (active).

Consider `COc1cccc2c1C(=O)c1c(O)c3c(c(O)c1C2=O)C[C@@](O)(C(=O)CO)C[C@@H]3O[C@H]1C[C@H](N)[C@H](O)[C@H](C)O1`, for which the growth was 72.5% (inactive).

Regarding `Cc1cc2c(cc1Cl)N(C(=O)Nc1cc(F)cc(-c3cncnc3)c1)CC2`, the growth was 49.7% (inactive).

As for `CCCCC(=O)N(Cc1ccc(-c2ccccc2-c2nn[nH]n2)cc1)[C@H](C(=O)O)C(C)C`, the growth is 83.4% (inactive).

For `C=CC[C@@H]1/C=C(\C)C[C@H](C)C[C@H](OC)[C@H]2O[C@@](O)(C(=O)C(=O)N3CCCC[C@H]3C(=O)O[C@H](/C(C)=C/[C@@H]3CC[C@@H](O)[C@@H](OC)C3)[C@H](C)[C@@H](O)CC1=O)[C@H](C)C[C@@H]2OC`, the growth is 48.1% (inactive).

In the case of `Cc1ccc(NC(=O)c2ccc(CN3CCN(C)CC3)cc2)cc1Nc1nccc(-c2cccnc2)n1`, the growth was 70.7% (inactive).

For the compound `Cc1cnc2nc(NC3COc4ccccc43)nc(NC(C3CC3)C3CC3)c2c1` (stereo not given), the growth was 8.15% (active).
